# Reference: the supplement of paper PMC6555819
# Tests used:
# Test in all cases: PBM binding z-score (relative to random genomic background probes); higher = stronger binding; sequences stand for … in GC…GCGATTGACAGCGTAGAATGAAGG
# [1] = tested on: PPARg:RXRa DBDmut IVT, anti-RXR (DBD mutation: RXRa K156A/R161A, NR concentration 270 nM, RXRa partner concentration 90 nM)
# Method in brief: (§1)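 Binding z-scores take random background probes as their reference. They come from custom Agilent 4×180K protein-binding microarrays incubated 1 h with ligand-free nuclear receptor dimers, with antibodies against each partner (one per run) detecting binding. Scanned fluorescence was regression-normalized.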
# [2] = tested on: PPARg:RXRa IVT, anti-PPARg (NR concentration 270 nM, RXRa partner concentration 90 nM)
# Method in brief: as §1
# [3] = tested on: PPARg DBDmut:RXRa IVT, anti-PPARg (DBD mutation: PPARg1 K132A/R137A, NR concentration 270 nM, RXRa partner concentration 90 nM)
# Method in brief: as §1
# [4] = tested on: PPARg DBDmut IVT, anti-PPARg (DBD mutation: PPARg1 K132A/R137A, NR concentration 270 nM)
# Method in brief: as §1
# [5] = tested on: PPARg homodimer (NR concentration 180 nM)
# Method in brief: as §1
# [6] = tested on: PXR:RXRa (NR concentration 270 nM, RXRa partner concentration 90 nM)
# Method in brief: as §1
# [7] = tested on: PXR homodimer (NR concentration 270 nM)
# Method in brief: as §1
# [8] = tested on: RARa:RXR (NR concentration 270 nM, RXRa partner concentration 90 nM)
# Method in brief: as §1
# [9] = tested on: RARa homodimer (NR concentration 270 nM)
# Method in brief: as §1
# [10] = tested on: RARb:RXRa (NR concentration 270 nM, RXRa partner concentration 90 nM)
# Method in brief: as §1
Sequence,PBM binding z-score [1],PBM binding z-score [2],PBM binding z-score [3],PBM binding z-score [4],PBM binding z-score [5],PBM binding z-score [6],PBM binding z-score [7],PBM binding z-score [8],PBM binding z-score [9],PBM binding z-score [10]
GCGACTCGGGCAAAGCAGGTTACCATAAGGTTGG,0.437,0.613,-1.22,-1.92,-0.783,-0.339,-0.681,0.418,-0.821,0.403
ATACCAAGGTGATCGTCAGGTCGTTGATACTAAC,0.522,1.08,0.616,-0.131,0.369,1.24,0.399,1.23,-0.256,1.12
AGTTACGGGTCAACGAGGTTATAGCACGCGTATA,2.76,3.97,0.585,1.05,1.48,5.12,2.21,4.6,0.766,4.16
CAAACTAGGTCTCAGAGGTCAAAGTCCGTGCGTA,5.55,5.54,0.45,0.559,2.98,5.51,2.93,5.67,1.38,3.88
TAGCCTAGGTGATTCAGGGGCCAGTATAGAAAGC,0.201,0.666,-0.281,0.314,-0.16,-0.295,-0.446,0.184,-0.571,0.516
CCTGCTAGGTCATGGTCAGCCAATCTACAGTATG,4.43,3.74,0.352,0.0677,1.85,1.21,-0.386,2.49,0.141,3.9
CCTATTAGTTGACCATAAGTGCAACCGAAGCTCG,0.899,0.364,1.12,0.839,1.89,1.11,1.66,0.812,2.6,0.81
ATCTCTAGGTAAGACACAGTTCAGTGAAGAACGC,2.01,1.34,1.21,1.33,1.82,1.31,1.06,0.786,1.69,0.924
CCTACTGGGCCAAAGGTCATCGATTCCAATGCTC,4.64,6.76,0.425,-0.332,3.7,5.15,0.811,6.16,1.37,4.7
TCAGACAAGTGAAGGTAACTCAGGTACGCAGTCG,2.07,0.111,0.0158,-0.174,-0.105,0.509,-0.105,0.807,-0.0772,0.197
CAAACTATGTCACCGGAAGGTCAAAGTCCGCATG,5.08,5.25,0.711,1.64,3.93,4.29,2.1,4.93,2.43,3.7
TCTTGTAGATCAACCAGGTTAAGAAAGCCTGAGT,2.07,0.996,-0.047,0.818,-0.217,0.658,0.148,0.664,0.037,0.316
ATAAGTAGGTTAGCTGGGGTCATTCAGACTAGGC,6.73,6.66,3.65,1.92,3.63,6.42,4.39,5.76,1.28,3.24
CCTCGGAGGACAACAGGAGCTCAGAGCTGCCAGA,0.0652,-0.614,-1.06,-2.08,-0.744,-0.836,-0.522,-0.894,-0.387,0.83
TCAGACAGGTGAAGGTAAATCAGGTACGCAGTCG,2.98,1.27,-0.386,0.474,1.11,0.994,0.51,1.26,0.658,1.4
GCTAGCAGGCTATTTGGGTCACTCAATGACGGGC,3.1,3.87,-0.208,-0.897,0.28,0.435,-0.454,1.01,-0.508,1.27
GCTTGTAGATCAAGGTCAAGAAAGACTAAGCTAA,2.14,2.87,0.431,-0.296,1.34,2.63,0.449,3.08,0.173,3.5
GCTATTAGTTAAAAGGGCAACCGAATGATTCTCG,0.433,0.998,0.676,-0.168,1.15,0.537,0.39,0.874,1.2,1.97
CCGACTGGGGCAAAGTTTACCATACTCAGTACGA,4.45,4.71,-0.8,-0.571,0.875,0.182,0.0528,0.465,-0.24,1.41
GGGACTGGGGCAAAGCAGGTTACCATAAGGTTGG,4.85,5.97,0.631,0.017,1.03,1.21,0.82,1.18,-0.119,1.39
GTACCAAGGTGAGTAGGTCGTTGATGAGTAGGCG,1.77,2.68,-0.145,-1.14,0.691,0.089,0.0427,0.391,0.166,1.16
GCATATAGGTAATACAAGGTGAAAGACCGATTGT,3.84,3.44,0.445,0.718,0.0891,0.523,-0.102,1.49,0.624,0.568
GCTTGTAGTTCAAGGTTAAGAAAGACTAAGCTAA,-0.00904,0.825,0.1,0.576,0.358,1.71,0.883,1.74,0.195,2.61
ACTTACGGGTCAACGAGGTTATATCACGCGTATA,2.95,3.92,0.992,1.71,2.52,5.03,3.3,4.76,0.919,4.28

Sequence,PBM binding z-score [1],PBM binding z-score [2],PBM binding z-score [3],PBM binding z-score [4],PBM binding z-score [5],PBM binding z-score [6],PBM binding z-score [7],PBM binding z-score [8],PBM binding z-score [9],PBM binding z-score [10]
TCATATCGGTAAACAGGTGAAAGTCCGTAAGTTA,2.55,2.3,0.278,0.853,0.999,0.657,0.286,0.933,1.19,0.764
TGAATGAGGTTGAAGATCAGGGAACGTGGCGTCG,-0.653,0.294,0.451,0.38,-0.432,-0.193,-0.315,0.257,-0.208,0.206
CCGAGTAGGTTATGGGGCCTTCAGGCAACGGTGA,3.11,2.85,-0.856,-1.59,0.629,-0.268,-0.427,0.0801,0.0148,0.668
ATCTCTAGGTAAAAGTTAAGTGAATCCCGAGGAT,2.03,2.31,1.28,1.28,0.613,-0.127,-0.352,-0.144,0.373,0.28
GGAACGACGGCAAAGTTGATAGCATCTGTCGACG,-0.332,-0.552,-0.0147,-1.18,-0.573,-0.362,-0.756,0.0195,-0.6,-0.341
CCTAGTTGGTCAGGAGGTAACACACCGGATATGA,0.719,1.36,0.594,0.266,1.37,0.0397,0.446,0.422,1.49,0.781
TCGAGTAGGTTAGCAATGGGGCATTCAGCTTTCT,2.43,1.46,-0.902,-1.37,-0.285,-0.264,-0.747,-0.123,-0.474,0.542
TCTAGCAGGCAAGAGGGTCACTCAAGAGGTACGG,0.584,0.0219,-0.412,-0.872,0.722,1.62,-0.663,2.3,-0.406,1.92
CCGAGTAGGTTAGGGGGCATTCAGGCAACGGTGA,2.55,4.72,4.62,4.7,2.25,2.19,1.47,2.41,0.807,2.11
ACTTACTGGTCAACGAGGTTATAGCACGCGTATA,1.29,1.65,1.75,1.91,1.38,1.89,0.901,2.03,1.23,2.09
AATACAGGGTCATCGTAGGCCAGAATACGCACAG,2.86,4.2,1.53,0.878,1.87,4.6,0.787,4.56,1.11,4.31
CCTGCTAGGTCATGCTCAGCTAATCTACAGTATG,4.78,3.37,0.405,0.309,0.827,0.957,-0.979,2.05,-0.229,3.75
TCTCGGAGGACGCGAAAGGTCAGAGCTCGACATC,0.887,0.996,1.57,0.428,2.2,3.7,0.0066,4.09,0.692,3.89
TTACCAAGCTGAAAGGTCGTTGATGCACGCCTTG,-0.529,0.156,-0.407,-0.623,0.193,1.72,-0.0821,1.66,-0.928,1.36
CCTACTGGGCCATCAGTTCATTGATATCAACGTT,4.11,3.98,0.61,0.651,0.245,1.18,2.78,0.106,0.0148,0.462
AGCATGAGGTTATTAAGATCAGGGAATTGCGGTC,0.439,0.818,0.518,-0.586,0.577,1.29,0.786,1.44,0.368,1.45
CCTACTGGGCCTTTCAGAGGTCATTGATCATATG,2.39,2.44,-0.307,0.081,2.46,4.68,2.5,4.52,1.01,2.8
ATCTCTAGGTAAAGTTCCGTGAAAGATCGATAGA,2.64,1.76,0.867,0.679,0.653,0.0557,0.396,0.388,1.19,0.403
ATCTCTAGGTAAAAGATCAGTGAATCCCGAGGAT,2.47,2.26,1.02,0.762,0.847,-0.177,-0.245,0.0916,0.407,-0.0842
GCTGCTAGGTCAGGTCGGTCAGCTAACGGGTACG,2.59,2.88,-0.904,-0.563,0.777,0.726,-0.37,1.37,-0.616,3.88
TAGCCCAGGTCATGGGCCAGTATACCACGCGAAC,0.271,2.71,0.391,-0.431,0.53,2.24,-0.39,2.96,0.0198,3.78
ACCGAAAGGTCGACGAGGTGAGTATACACCGTTT,1.08,2.03,0.47,0.38,1.27,2.93,0.279,3.29,0.4,4.19
CCTTACGGGTCACTGACAGGTTATAGCTTTTGGA,3.62,3.94,-0.188,-0.142,1.82,3.38,-0.201,4.13,0.634,3.74
TCTAGCAGGCCAGAGGGTCAATCAAGAGGTACGG,0.793,0.929,-2.08,-0.99,1.31,1.76,-0.442,2.63,-0.831,2.25
